PubChem BioAssay AID1159580 (chemical genetic matrix, 2015)
Where “and” joins values, the source holds several entries; their conditions need not be identical. Identical values can stand only once. About 2,000 (36%) of roughly 5,500 compounds were called active. Roughly 18% stayed inconclusive and do not appear here. Rule as the data show it: active = normalized growth mostly below about 0.91 (no sharp cut-off); inconclusive = no clear call, values can overlap the other calls; inactive = mostly above about 0.92. Some of the results follow.

Experiment: chemical genetic growth profiling, strain panel (AID 1159580);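 also: tested at 20 µM; growth read once vehicle control cultures reached saturation at 30 °C; 1 = growth at the plate median or of vehicle wells; lower values mean less growth of the strain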
Conditions: S. cerevisiae deletion strains, growth OD

Measured: normalized growth

COC1CC(O[C@H]2CC[C@]3(C=O)C4CC[C@]5(C)C(C6=CC(=O)OC6)CC[C@]5(O)C4CC[C@]3(O)C2)OC(C)C1O (some centres not stated)
inactive: locus YAL013W, strain DEP1, hits give low values 1.02 | locus YAL021C, strain ccr4, hits give low values 0.938 | locus YAL026C, strain drs2, hits give low values 1.02 | locus YAL030W, strain snc1, hits give low values 0.978 | locus YBL061C, strain skt5, hits give low values 0.99 | locus YBR009C, strain hhf1, hits give low values 0.985 | locus YBR021W, strain FUR4, hits give low values 1.01 | locus YBR023C, strain chs3, hits give low values 0.967 | locus YBR171W, strain sec66, hits give low values 1 | locus YBR229C, strain ROT2, hits give low values 1.02 | locus YBR231C, strain swc5, hits give low values 1 | locus YBR279W, strain paf1, hits give low values 1 | locus YCL011C, strain gbp2, hits give low values 0.961 | locus YCL016C, strain dcc1, hits give low values 0.954 | locus YCL029C, strain bik1, hits give low values 0.994 | locus YCL069W, strain vba3, hits give low values 0.969 | locus YCR088W, strain abp1, hits give low values 0.983 | locus YDL005C, strain med2, hits give low values 0.969 | locus YDL035C, strain GPR1, hits give low values 1.04 | locus YDL040C, strain nat1, hits give low values 0.986 | locus YDL074C, strain BRE1, hits give low values 1.09 | locus YDL101C, strain DUN1, hits give low values 1.02 | locus YDL134C, strain PPH21, hits give low values 1.02 | locus YDL185W, strain tfp1, hits give low values 0.995 | locus YDL192W, strain arf1, hits give low values 1.02 | locus YDR001C, strain nth1, hits give low values 0.955 | locus YDR069C, strain doa4, hits give low values 0.994 | locus YDR101C, strain arx1, hits give low values 1.02 | locus YDR137W, strain rgp1, hits give low values 0.975 | locus YDR159W, strain sac3, hits give low values 1 | locus YDR162C, strain NBP2, hits give low values 1.03 | locus YDR195W, strain ref2 0.914 | locus YDR297W, strain sur2, hits give low values 0.999 | locus YDR318W, strain mcm21, hits give low values 1.01 | locus YDR334W, strain swr1, hits give low values 0.977 | locus YDR335W, strain msn5, hits give low values 0.955 | locus YDR388W, hits give low values 0.987 | locus YDR392W, strain spt3, hits give low values 0.903 | locus YDR502C, strain sam2, hits give low values 0.987 | locus YEL003W, strain gim4, hits give low values 1.01 | locus YEL037C, strain rad23, hits give low values 0.977 | locus YEL061C, strain CIN8 (second series), hits give low values 0.981 | locus YER015W, strain faa2, hits give low values 0.975 | locus YER016W, strain bim1, hits give low values 0.983 | locus YER110C, hits give low values 0.986 | locus YER111C, strain swi4, hits give low values 0.994 | locus YER155C, strain BEM2 (second series), hits give low values 1.01 | locus YER155C, strain BEM2, hits give low values 1.01 | locus YER167W, strain BCK2, hits give low values 1.03 | locus YFR010W, strain ubp6, hits give low values 1 | locus YGL078C, strain dbp3, hits give low values 0.992 | locus YGL086W, strain mad1, hits give low values 0.998 | locus YGL167C, strain pmr1, hits give low values 0.976 | locus YGL173C, strain kem1, hits give low values 0.992 | locus YGL227W, strain vid30, hits give low values 0.987 | locus YGL240W, strain doc1, hits give low values 1 | locus YGL248W, strain PDE1, hits give low values 1.01 | locus YGL253W, strain hxk2, hits give low values 0.997 | locus YGR078C, strain PAC10, hits give low values 1.02 | locus YGR135W, strain pre9, hits give low values 0.981 | locus YGR229C, strain SMI1, hits give low values 1.04 | locus YGR252W, strain gcn5, hits give low values 0.949 | locus YHR013C, strain ard1, hits give low values 0.934 | locus YHR027C, strain rpn1, hits give low values 0.97 | locus YHR030C, strain SLT2, hits give low values 1.02 and 0.984 | locus YHR079C, strain IRE1 (second series), hits give low values 0.998 | locus YHR079C, strain IRE1, hits give low values 1.01 | locus YHR094C, strain hxt1, hits give low values 0.984 | locus YHR129C, strain ARP1, hits give low values 1.02 | locus YHR142W, strain chs7, hits give low values 0.918 | locus YHR200W, strain rpn10, hits give low values 0.992 | locus YIL066C, strain RNR3, hits give low values 1.05 | locus YIL073C, strain SPO22, hits give low values 1.01 | locus YIL125W, strain kgd1, hits give low values 1 | locus YIR030C, strain dcg1, hits give low values 0.993 | locus YJL092W, strain hpr5, hits give low values 0.985 | locus YJL095W, strain BCK1 (second series), hits give low values 0.987 | locus YJL095W, strain BCK1, hits give low values 1.04 and 0.985 | locus YJL115W, strain asf1, hits give low values 0.964 | locus YJL129C, strain trk1, hits give low values 0.958 | locus YJL134W, strain LCB3, hits give low values 1.01 | locus YJL154C, strain vps35, hits give low values 0.967 | locus YJL164C, strain tpk1, hits give low values 0.99 | locus YJL166W, strain qcr8, hits give low values 0.996 | locus YJL168C, strain set2, hits give low values 0.994 | locus YJL187C, strain SWE1 (second series), hits give low values 1.02 | locus YJR066W, strain TOR1, hits give low values 0.904 | locus YKL009W, strain mrt4, hits give low values 1.04 | locus YKL068W, hits give low values 1 | locus YKL085W, strain MDH1 (second series), hits give low values 1 | locus YKL085W, strain MDH1, hits give low values 1 | locus YKL160W, strain elf1, hits give low values 0.962 | locus YKL190W, strain CNB1, hits give low values 1.02 | locus YKR001C, strain vps1, hits give low values 0.992 | locus YKR026C, strain gcn3, hits give low values 0.987 | locus YKR091W, strain srl3, hits give low values 0.968 | locus YLL001W, strain dnm1, hits give low values 0.963 | locus YLL026W, hits give low values 0.982 | locus YLL041C, strain sdh2, hits give low values 0.971 | locus YLR027C, strain aat2, hits give low values 1.02 | locus YLR039C, strain RIC1, hits give low values 1.08 | locus YLR058C, strain SHM2, hits give low values 1.03 | locus YLR102C, strain apc9, hits give low values 0.996 | locus YLR113W, strain HOG1, hits give low values 1.02 | locus YLR221C, strain rsa3, hits give low values 1.02 | locus YLR258W, strain gsy2, hits give low values 0.962 | locus YLR262C, strain YPT6 (second series), hits give low values 1.01 | locus YLR262C, strain YPT6, hits give low values 1.11 | locus YLR268W, strain sec22, hits give low values 1.02 | locus YLR320W, strain mms22, hits give low values 1.03 | locus YLR330W, strain CHS5, hits give low values 1.02 | locus YLR342W, strain FKS1 (second series), hits give low values 1.06 | locus YLR342W, strain FKS1, hits give low values 1 | locus YLR357W, strain rsc2, hits give low values 0.95 | locus YLR370C, strain arc18, hits give low values 0.98 | locus YLR371W, strain rom2, hits give low values 1.01 | locus YLR384C, strain iki3, hits give low values 0.969 | locus YLR418C, strain cdc73, hits give low values 0.958 | locus YML016C, strain PPZ1, hits give low values 1.02 | locus YML032C, strain rad52, hits give low values 0.994 | locus YML120C, strain ndi1, hits give low values 0.947 | locus YML124C, strain tub3, hits give low values 0.997 | locus YMR058W, strain fet3, hits give low values 0.992 | locus YMR078C, strain ctf18, hits give low values 0.99 | locus YMR125W, strain sto1, hits give low values 0.926 | locus YMR129W, hits give low values 0.989 | locus YMR205C, strain PFK2, hits give low values 0.984 | locus YMR223W, strain ubp8, hits give low values 0.995 | locus YMR231W, strain pep5, hits give low values 1 | locus YMR307W, strain GAS1, hits give low values 1.16 | locus YNL067W, strain RPL9B, hits give low values 1 | locus YNL071W, strain lat1, hits give low values 0.967 | locus YNL183C, strain NPR1, hits give low values 0.927 | locus YNL209W, strain ssb2, hits give low values 0.984 | locus YNL233W, strain BNI4, hits give low values 1.02 | locus YNL248C, strain rpa49, hits give low values 0.904 | locus YNL250W, strain rad50, hits give low values 0.972 | locus YNL271C, strain bni1, hits give low values 1.01 | locus YNL298W, strain CLA4, hits give low values 0.998 | locus YNL307C, strain MCK1, hits give low values 0.998 | locus YNL322C, strain KRE1 (second series), hits give low values 0.971 | locus YNL322C, strain KRE1, hits give low values 1.02 | locus YNR049C, strain mso1, hits give low values 0.951 | locus YNR052C, strain pop2, hits give low values 0.988 | locus YOL012C, strain htz1 0.64 | locus YOL147C, strain pex11, hits give low values 0.987 | locus YOR001W, strain rrp6, hits give low values 0.989 | locus YOR061W, strain CKA2, hits give low values 1.05 | locus YOR069W, strain VPS5, hits give low values 1.02 | locus YOR070C, strain gyp1, hits give low values 1 | locus YOR080W, strain dia2, hits give low values 0.991 | locus YOR083W, strain WHI5, hits give low values 0.973 | locus YOR106W, strain vam3, hits give low values 0.922 | locus YOR136W, strain idh2, hits give low values 0.958 | locus YOR144C, strain elg1, hits give low values 0.989 | locus YOR184W, strain ser1, hits give low values 1.04 | locus YOR231W, strain MKK1, hits give low values 1.01 | locus YOR265W, strain rbl2, hits give low values 0.997 | locus YOR270C, strain vph1, hits give low values 1.08 | locus YOR290C, strain snf2, hits give low values 0.888 | locus YOR316C, strain cot1, hits give low values 0.984 | locus YPL051W, strain arl3, hits give low values 0.992 | locus YPL055C, strain LGE1, hits give low values 1.06 | locus YPL078C, strain atp4, hits give low values 0.927 | locus YPL106C, strain sse1, hits give low values 0.966 | locus YPL240C, strain hsp82, hits give low values 0.988 | locus YPL256C, strain CLN2, hits give low values 1.01 | locus YPR119W, strain clb2, hits give low values 0.992 | locus YPR141C, strain kar3, hits give low values 0.992 | locus YPR163C, strain tif3, hits give low values 0.993 | locus YPR167C, strain met16, hits give low values 0.987 | strain wtn01, hits give low values 1.01
